Data from PubChem BioAssay (NCATS).
Records with an inconclusive call do not appear. Unmarked numbers belong to inactive results. Activity calls are given as the source filed them. Calls follow the shape of the dose curve; as a rule, active = well fitted cell-killing curve with a large enough effect; inconclusive = small, poorly fitted or top-dose-only effect, or effect the other way; inactive = no such curve, though single readings can be large or run the other way.

Test: Quantitative High-Throughput drug screen in 47 multiple myeloma cell lines against the NCATS MIPE library collection: L363_DSMZ cell viability assay (AID 1918984); also: nearly all actives have a fitted effect of over 40% in size
Conditions: L363 myeloma viability, CellTiter-Glo ATP luminescence, 48 h; series mostly up to 45.8 µM; viability (% of control): at the top concentration
Description: PI: Beverly A. Mock Ph.D.
Laboratory of Cancer Biology and Genetics,
Center for Cancer Research, National Cancer Institute,
National Institute of Health, Bethesda, Maryland
Drug resistance and disease progression are common in multiple myeloma (MM) patients, underscoring the need for new therapeutic combinations. […] We hypothesized that effective combinations would reduce MYC expression and enhance p16 activity. […] These preclinical data identify potentially useful drug combinations for evaluation in drug-resistant MM and reveal potential mechanisms of combined drug sensitivity.
Described herein is the primary MIPE qHTS used to cherrypick compounds. Validated compounds were then further tested for potential synergistic activiy.
[1] Peat TJ, Gaikwad SM, Dubois W, Gyabaah-Kessie N, Zhang S, Gorjifard S, Phyo Z, Andres M, Hughitt VK, Simpson RM, Miller MA, Girvin AT, Taylor A, Williams D, D'Antonio N, Zhang Y, Rajagopalan A, Flietner E, Wilson K, Zhang X, Shinn P, Klumpp-Thomas C, McKnight C, Itkin Z, Chen L, Kazandijian D, Zhang J, Michalowski AM, Simmons JK, Keats J, Thomas CJ, Mock BA. Drug combinations identified by high-throughput screening promote cell cycle transition and upregulate Smad pathways in myeloma. Cancer Lett. 2023 Aug 1;568:216284. doi: 10.1016/j.canlet.2023.216284. Epub 2023 Jun 24. PMID: 37356470; PMCID: PMC10408729.
SEQUENCE No. (e.g., 1, 2, 3, etc.); […] (e.g., Cells, Incubation, Reagent, etc.); VALUE and DESCRIPTION.
1; Cells; 5 uL; white, solid bottom 1536-well Greiner assay plate.
2; Compounds; 23 nL; Kalypsis pin tool (Wako USA) equipped with a 1536-well pin head to transfer to the assay plates.
3; Incubation; 48 hours; 37C incubation.
4; Reagent;5uL; CellTiter Glo (Promega).
5; Detector; 425V; Luminescence; Viewlux PerkinElmer.
NOTES (numbers refer to Sequence numbers above)
1. The cell-based screening methods employed in this study were like those previously published. Briefly, the corresponding myeloma cell lines were screened in 1,536-well plates with 500 cells, 5-uL per well for inhibition of cell viability (assessed by measuring ATP levels with CellTiterGlo).
2. NCATS MIPE 4.0 library of approved and investigational drugs were added using the Kalypsis pin tool. Wells treated with DMSO only for 100% viability and media only for 0% viability were used as controls.
3. The assay plates were covered and incubated for 48 hours in a 37C, 5% CO2 incubator with controlled humidity.
4. After 48 hours, CellTilter-GloTM luminescent substrate mix (Promega) reagent was added to the assay plate and plates we incubated for 5 min at room temperature.
5. Signal was measured as median relative luminescence units on a ViewLux (PerkinElmer) multiplate reader.
[1] Heske CM, Davis MI, Baumgart JT, Wilson K, Gormally MV, Chen L, Zhang X, Ceribelli M, Duveau DY, Guha R, Ferrer M, Arnaldez FI, Ji J, Tran HL, Zhang Y, Mendoza A, Helman LJ, Thomas CJ. Matrix Screen Identifies Synergistic Combination of PARP Inhibitors and Nicotinamide Phosphoribosyltransferase (NAMPT) Inhibitors in Ewing Sarcoma. Clin Cancer Res. 2017 Dec 1;23(23):7301-7311. doi: 10.1158/1078-0432.CCR-17-1121. Epub 2017 Sep 12. PMID: 28899971; PMCID: PMC6636827.
Potency is read from the fitted curve at half-maximal effect.

For CCn1cc(C(=O)O)c(=O)c2cc(F)c(N3CCN(C)CC3)cc21, which Potency is on record?
The Potency was 5.26 µM (active).

Which Potency does the source give for CCCCc1oc2ccc(NS(C)(=O)=O)cc2c1C(=O)c1ccc(OCCCN(CCCC)CCCC)cc1 here?
Its Potency is 8.33 µM (active).

With CN1CCN(c2c(F)cc3c(=O)c(C(=O)O)cn4c3c2OCN4C)CC1 as the molecule, how does the “viability (% of control)” value read?
Its value is 120%.

Which “viability (% of control)” value does the source give for CCn1cc(C(=O)O)c(=O)c2cc(F)c(N3CCNCC3)nc21 here?
Its value is 83.8%.

For CNC(=O)c1cc(Oc2ccc(NC(=O)Nc3ccc(Cl)c(C(F)(F)F)c3)cc2)ccn1, which Potency is on record?
Its Potency is 6.62 µM (active).

For CC(C)(C)C(=O)OCOP(=O)(COCCn1cnc2c(N)ncnc21)OCOC(=O)C(C)(C)C, which Potency is on record?
Its Potency is 4.69 µM (active).

With COCCCOc1cc(C[C@@H](C[C@H](N)[C@@H](O)C[C@H](C(=O)NCC(C)(C)C(N)=O)C(C)C)C(C)C)ccc1OC as the molecule, how does the “viability (% of control)” value read?
Its value is 104%.

Which Potency does the source give for COc1cc2nc(N3CCCN(C)CC3)nc(NC3CCN(Cc4ccccc4)CC3)c2cc1OC here?
The Potency was 1.66 µM (active).

For COc1ccccc1OCC(O)COC(N)=O (stereo not given), which “viability (% of control)” value is on record?
Its value is 99.1%.

For CC1(C)[C@H](C(=O)O)N2C(=O)C[C@H]2S1(=O)=O, which “viability (% of control)” value is on record?
The value was 110%.

With COc1ccc2cc3[n+](cc2c1OC)CCc1cc2c(cc1-3)OCO2 as the molecule, how does the Potency read?
The Potency was 6.62 µM (active).

Which Potency does the source give for CCc1c2c(nc3ccc(OC(=O)N4CCC(N5CCCCC5)CC4)cc13)-c1cc3c(c(=O)n1C2)COC(=O)[C@]3(O)CC here?
Its Potency is 0.0372 µM (active).

For CCCc1nc(C)c2c(=O)[nH]c(-c3cc(S(=O)(=O)N4CCN(CC)CC4)ccc3OCC)nn12, which Potency is on record?
The Potency was 4.18 µM (active).

With O=C(O)c1cccnc1 as the molecule, how does the “viability (% of control)” value read?
The value was 90.3%.

Which “viability (% of control)” value does the source give for CC[C@H](C)C(=O)O[C@H]1C[C@@H](C)C=C2C=C[C@H](C)[C@H](CC[C@@H]3C[C@@H](O)CC(=O)O3)[C@H]21 here?
Its value is 88.7%.

For NC(=O)N1c2ccccc2CC(=O)c2ccccc21, which “viability (% of control)” value is on record?
Its value is 96.3%.

For CCOC(=O)c1ccc(C#Cc2ccc3c(c2)C(C)(C)CCS3)nc1, which “viability (% of control)” value is on record?
The value was 93.5%.

Which “viability (% of control)” value does the source give for NNC(=O)c1ccncc1 here?
Its value is 71.1%.

Which “viability (% of control)” value does the source give for CN1CCN(c2c(F)cc3c(=O)c(C(=O)O)cn(CCF)c3c2F)CC1 here?
The value was 102%.

For NS(=O)(=O)c1cc2c(cc1Cl)NC(C(Cl)Cl)NS2(=O)=O (stereo not given), which “viability (% of control)” value is on record?
The value was 94.4%.

For C[C@@H](NCCCc1cccc(C(F)(F)F)c1)c1cccc2ccccc12, which “viability (% of control)” value is on record?
The value was 139%.

Which “viability (% of control)” value does the source give for Cc1ccnc2c1NC(=O)c1cccnc1N2C1CC1 here?
Its value is 70.3%.

Which “viability (% of control)” value does the source give for OCc1ccc(-c2nn(Cc3ccccc3)c3ccccc23)o1 here?
The value was 111%.

With COc1ccc(C(=O)CC(=O)c2ccc(C(C)(C)C)cc2)cc1 as the molecule, how does the Potency read?
The Potency was 6.62 µM (active).

With CCCN[C@H]1CCc2nc(N)sc2C1 as the molecule, how does the “viability (% of control)” value read?
Its value is 103%.

For C1CCC(C(CC2CCCCN2)C2CCCCC2)CC1 (stereo not given), which Potency is on record?
Its Potency is 8.33 µM (active).

For COc1cc(NCc2ccc3nc(N)nc(N)c3c2C)cc(OC)c1OC, which Potency is on record?
Its Potency is 0.935 µM (active).

Which Potency does the source give for Cc1nnc(NS(=O)(=O)c2ccc(N)cc2)s1 here?
Its Potency is 1.18 µM (active).

For Nc1nc(N)nc(-c2cc(Cl)ccc2Cl)n1, which “viability (% of control)” value is on record?
Its value is 110%.

Which “viability (% of control)” value does the source give for CCN[C@H]1C[C@H](C)S(=O)(=O)c2sc(S(N)(=O)=O)cc21 here?
Its value is 77.5%.

Which “viability (% of control)” value does the source give for CC(C)OC(=O)C(C(=O)OC(C)C)=C1SC=CS1 here?
The value was 122%.

Which Potency does the source give for CC(C)Cn1cnc2c(N)nc3ccccc3c21 here?
The Potency was 4.18 µM (active).

Which “viability (% of control)” value does the source give for O=C(O)c1cc(=O)[nH]c(=O)[nH]1 here?
The value was 119%.

With CCN(CC)CCn1c(=O)c(Cc2ccc(OC)cc2)nc2ccccc21 as the molecule, how does the “viability (% of control)” value read?
The value was 83.3%.

For N=C(N)c1ccc(OCCCCCOc2ccc(C(=N)N)cc2)cc1, which “viability (% of control)” value is on record?
The value was 90.7%.

With Oc1c(Cl)cc(Cl)c2cccnc12 as the molecule, how does the Potency read?
The Potency was 9.35 µM (active).

Which Potency does the source give for CCOC(=O)[C@H](CCc1ccccc1)N[C@H]1CCc2ccccc2N(CC(=O)O)C1=O here?
The Potency was 7.43 µM (active).

For O=c1cc(O)c(Cl)c[nH]1, which Potency is on record?
The Potency was 2.35 µM (active).

For Cn1c(=O)c2c(ncn2CC(O)CO)n(C)c1=O (stereo not given), which Potency is on record?
Its Potency is 5.26 µM (active).

With CCOC(=O)[C@H](CCc1ccccc1)N[C@H]1CS[C@H](c2cccs2)CN(CC(=O)O)C1=O as the molecule, how does the Potency read?
Its Potency is 0.662 µM (active).
